# Assay results published in PubChem BioAssay (NCATS).
# Inconclusive results are not listed. Unmarked numbers belong to inactive results. Calls of active or inactive are those of the source. The call rests on the fitted dose curve; in most records, active means well fitted inhibition curve with a large enough effect; inconclusive means small, poorly fitted or top-dose-only effect; inactive means no such curve, though single readings can be large or run the other way.
# Biological target: Cytochrome P450 3A4 (Homo sapiens) (UniProt P08684)
# Test: qHTS Assay for Inhibitors and Substrates of Cytochrome P450 3A4 (AID 884); further: nearly all actives have a fitted effect of over 50% in size
# Details: recombinant CYP3A4, Luciferin-PPXE luminescence; series mostly up to 57.1 µM; activity change, negative = inhibition: at the top concentration
# Procedure, shortened: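 Luminescent readout of luciferin produced by CYP3A4 (20 nM) dealkylation of Luciferin-PPXE, 25 uM (its KM). NADPH-driven reaction ran 60 min at RT after 10 min compound preincubation; data scaled to 57 uM ketoconazole as 100% inhibition.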
# On the % scale 0 is the no-effect control and ±100 the full control effect; potency means the concentration at half of the fitted maximal effect.
# Cytochrome P450 3A4 (Homo sapiens), sequence (P08684 whole entry, looked up): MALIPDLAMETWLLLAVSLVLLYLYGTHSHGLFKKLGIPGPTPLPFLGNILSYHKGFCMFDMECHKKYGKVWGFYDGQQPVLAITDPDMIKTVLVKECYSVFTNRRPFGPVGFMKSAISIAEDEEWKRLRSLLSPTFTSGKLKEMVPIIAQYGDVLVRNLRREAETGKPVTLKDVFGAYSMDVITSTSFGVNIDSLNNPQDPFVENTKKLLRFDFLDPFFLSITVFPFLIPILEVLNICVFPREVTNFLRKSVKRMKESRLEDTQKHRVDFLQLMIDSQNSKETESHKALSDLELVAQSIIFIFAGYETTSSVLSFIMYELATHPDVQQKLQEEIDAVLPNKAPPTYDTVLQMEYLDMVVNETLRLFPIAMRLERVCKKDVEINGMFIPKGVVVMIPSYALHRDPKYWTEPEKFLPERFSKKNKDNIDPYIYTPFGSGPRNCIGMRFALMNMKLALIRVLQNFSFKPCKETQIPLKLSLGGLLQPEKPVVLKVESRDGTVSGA
SMILES,"activity change, negative = inhibition [%]",Potency
CN(C)CCc1c[nH]c2ccc(Cn3cncn3)cc12,-17.2,
CN1C(C(=O)Nc2ccccn2)=C(O)c2sccc2S1(=O)=O,-8.97,
O=C(O)c1cn(-c2ccc(F)cc2)c2cc(N3CCNCC3)c(F)cc2c1=O,-3.43,
Cc1cc(C2CCCCC2)n(O)c(=O)c1,-17.6,
O=C(c1ccccc1)c1ccc2n1CCC2C(=O)O (stereo not given),-13.5,
S=c1nc[nH]c2nc[nH]c12,-22.8,
CCCOc1ccc2nc(NC(=O)OC)[nH]c2c1,-9.87,
C[C@@H](N)C1CCC(C(=O)Nc2ccncc2)CC1 (stereo not given in full),,15.8 µM (active)
NC(=NCc1ccccc1)NC(=O)c1nc(Cl)c(N)nc1N,-19,
Cc1ccc(S(=O)(=O)NC(=O)NN2CC3CCCC3C2)cc1 (stereo not given),,inactive
O=C(NC(Cc1cc(=O)[nH]c2ccccc12)C(=O)O)c1ccc(Cl)cc1 (stereo not given),-24.5,
NCCCCNCCCN,2.95,
COc1ccccc1N1CCN(CCN(C(=O)C2CCCCC2)c2ccccn2)CC1,,3.98 µM (active)
Cc1cc2cc3c(C)cc(=O)oc3c(C)c2o1,,3.98 µM (active)
